Data on 5 compounds can be found in PubChem BioAssay (NCATS).

Experiment [1] deals with Lysosomal acid glucosylceramidase (Homo sapiens) (UniProt P04062). As to the kind of experiment: Glucocerebrosidase-p2 (AID 348; in the data active = potency below about 10 µM; also: potency is read from the fitted curve at half-maximal effect). As to conditions: purified GBA, blue fluorogenic substrate, 40 min. The method in brief: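 Compounds titrated from 0.6 nM upwards against 0.2 nM enzyme in pH 5.9 citric acid/KH2PO4, taurocholate, tween-20; blue fluorogenic substrate 80 uM, 40 min room temperature, stopped and read Ex 365/Em 440 for AC50.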
Sequence of Lysosomal acid glucosylceramidase (Homo sapiens) (P04062 whole entry, looked up): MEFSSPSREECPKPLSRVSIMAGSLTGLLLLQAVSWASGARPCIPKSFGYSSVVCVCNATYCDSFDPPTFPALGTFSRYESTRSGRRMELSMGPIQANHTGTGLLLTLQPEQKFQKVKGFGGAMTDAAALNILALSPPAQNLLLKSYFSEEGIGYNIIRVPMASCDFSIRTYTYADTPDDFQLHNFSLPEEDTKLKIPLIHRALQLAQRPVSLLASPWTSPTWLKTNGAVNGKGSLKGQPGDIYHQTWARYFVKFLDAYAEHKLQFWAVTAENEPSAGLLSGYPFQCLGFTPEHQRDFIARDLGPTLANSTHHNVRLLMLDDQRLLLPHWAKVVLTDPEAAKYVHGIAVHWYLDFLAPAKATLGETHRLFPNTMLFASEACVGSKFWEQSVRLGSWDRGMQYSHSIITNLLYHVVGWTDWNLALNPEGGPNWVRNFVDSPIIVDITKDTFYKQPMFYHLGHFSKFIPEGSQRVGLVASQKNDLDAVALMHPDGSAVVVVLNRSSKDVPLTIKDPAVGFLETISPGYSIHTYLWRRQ

Experiment [2] is described as follows: AP1 Signaling Pathway (AID 357; active = well fitted curve in either direction with a large enough effect, not every such curve was filed as active; also: % is scaled to controls: 0 for no effect and ±100 for the full control effect). To be noted: ME-180 AP-1-bla reporter, EGF-induced, beta-lactamase ratio, 5 h; at 7.69 µM (top of the series) unless noted. An outline of the steps: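 Cells are seeded overnight, exposed to compound titrations and an EC50 level of EGF for 5 hours at 37 °C, then loaded with CCF4 dye for 2.5 hours. Beta-lactamase activity under the AP-1 element is read as a blue/green ratio.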

Experiment [3] addresses Cytochrome P450 1A2 (Homo sapiens) (UniProt P05177). As to the kind of experiment: p450-cyp1a2 (AID 410; calls by dose curve; also: potency is read from the fitted curve at half-maximal effect). To be noted: recombinant CYP1A2, luciferin-ME demethylation, luminescence; series mostly up to 57 µM. The method in brief:
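20nM CYP1A2 with 100uM Luciferin-ME (at Km) in 100mM KPO4; compound preincubated 10 min, NADPH regeneration added, 60 min at room temperature. Luciferin quantified by luminescence after detection reagent; normalized to 57 uM furafylline.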

Experiment [4] can be described thus: NFAT Signaling Pathway (AID 444; active = well fitted curve in either direction with a large enough effect, not every such curve was filed as active;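 also: carbachol stimulus at about its EC50 of 1 µM final; % is scaled to controls: 0 for no effect and ±100 for the full control effect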). To be noted: Jurkat NFAT-bla M1, carbachol, beta-lactamase ratio, 5 h; at 7.69 µM (top of the series) unless noted. An outline of the steps: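 Jurkat cells with NFAT-driven β-lactamase reporter and co-expressed M1 receptor, stimulated with carbachol (final 1 uM, ~EC50), compound titration, 5 h at 37 °C. CCF4 loaded 1 h at RT; 460/530 nm ratio gave %activity and AC50.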

Experiment [5] in a line: Stat Signaling Pathway (AID 446; active = well fitted curve in either direction with a large enough effect, not every such curve was filed as active;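 also: ME-180 cervical cancer cells given 40 pM IL-6 alongside compound; SIE-controlled beta-lactamase reporter measured as 460/530 nm FRET emission ratio; % is scaled to controls: 0 for no effect and ±100 for the full control effect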). To be noted: ME-180 (cervical carcinoma) SIE beta-lactamase reporter, IL-6 stimulated, 5 h; at 7.69 µM (top of the series) unless noted. An outline of the steps:
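ME-180 SIE-bla cells; overnight plating; cpd + IL-6 40 pM, 5 h, 37 C; LiveBLAzer 2.5 h RT; 460/530 nm emission ratio. Normalized to 300 pM IL-6 and 125 nM JAK inhibitor controls.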

In experiment [6] the target is Glucocorticoid receptor (Homo sapiens) (UniProt P04150). Description: GR-EFC Redistribution (AID 451; calls by dose curve; also: potency is read from the fitted curve at half-maximal effect). To be noted: CHO-K1 GR-EFC translocation, beta-gal luminescence, 2 h. The method in brief: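 CHO-K1 cells expressing nuclear EA and GR-ED fragments of b-gal; compounds titrated up to 46 uM final, 2 h at 37 C. GR nuclear translocation read as complemented b-gal luminescence after 1 h RT detection.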
Sequence of Glucocorticoid receptor (Homo sapiens) (P04150 whole entry, looked up, the tested form may be a part): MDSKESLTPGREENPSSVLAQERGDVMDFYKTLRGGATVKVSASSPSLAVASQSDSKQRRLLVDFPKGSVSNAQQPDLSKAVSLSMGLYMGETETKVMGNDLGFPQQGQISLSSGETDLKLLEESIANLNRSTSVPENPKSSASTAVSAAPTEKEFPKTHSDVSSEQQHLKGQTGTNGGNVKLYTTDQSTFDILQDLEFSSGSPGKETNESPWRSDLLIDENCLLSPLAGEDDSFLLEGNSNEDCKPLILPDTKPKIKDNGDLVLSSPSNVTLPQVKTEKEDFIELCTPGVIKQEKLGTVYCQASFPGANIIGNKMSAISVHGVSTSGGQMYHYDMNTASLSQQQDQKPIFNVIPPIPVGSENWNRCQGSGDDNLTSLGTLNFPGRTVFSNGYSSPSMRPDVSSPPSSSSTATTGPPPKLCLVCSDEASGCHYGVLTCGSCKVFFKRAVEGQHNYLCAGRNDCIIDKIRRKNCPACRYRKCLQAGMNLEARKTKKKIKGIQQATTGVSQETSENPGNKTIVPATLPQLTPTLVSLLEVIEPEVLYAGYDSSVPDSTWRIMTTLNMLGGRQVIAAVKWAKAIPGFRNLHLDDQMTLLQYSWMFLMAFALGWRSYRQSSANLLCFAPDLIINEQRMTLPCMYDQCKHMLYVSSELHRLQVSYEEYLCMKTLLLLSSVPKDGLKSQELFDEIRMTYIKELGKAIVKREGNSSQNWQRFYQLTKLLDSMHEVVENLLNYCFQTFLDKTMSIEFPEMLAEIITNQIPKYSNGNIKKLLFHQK

In experiment [7] the target is Mitogen-activated protein kinase 10 (Mus musculus) (UniProt Q61831). As to the kind of experiment: JNK3 AlphaScreen Assay (AID 530; active = well fitted curve in either direction with a large enough effect, not every such curve was filed as active;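 also: kinase came from lysate of stimulated human HepG2 cells; signal reports phosphorylation of biotinylated GST-cJun 1-79 at Ser73 with 10 µM ATP; % is scaled to controls: 0 for no effect and ±100 for the full control effect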). To be noted: JNK3 lysate, c-Jun phosphorylation; series mostly up to 57.1 µM. An outline of the steps:
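Pre-activated (IL-1β/TNFα) JNK3 in HepG2 lysates phosphorylates biotin-GST-cJun(1-79), 10 uM ATP; anti-phospho-cJun(Ser73) AlphaScreen read at room temperature, pH 7.6 Tris buffer. Compounds pre-incubated 15 min as titrations.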

In experiment [8] the target is 3',5'-cyclic-AMP phosphodiesterase 4B (Homo sapiens) (UniProt Q07343). As to the kind of experiment: qHTS Assay for Inhibitors of PDE-IV (AID 607; active = well fitted activation curve with a large enough effect in the main read-out, with a control signal flat, not every such curve was filed as active; also: % of control where 0% means no effect). To be noted: HEK293 ACTOne CNG channel cells, membrane potential fluorescence; series mostly up to 22.9 µM. The method in brief:
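ACTOne HEK293 cells carry a modified cAMP-gated CNG channel and express endogenous PDE4; plated 1000 cells/well, compounds up to 22.9 uM final. Membrane-potential dye fluorescence (ex 535/em 590) was read; parental cells received 10 uM forskolin + 100 uM RO 20-1724.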
A general note: qHTS replaces the single test concentration by a dilution series.

Experiment [9] has as its target Cytochrome P450 3A4 (Homo sapiens) (UniProt P08684). As to the kind of experiment: qHTS Assay for Inhibitors and Substrates of Cytochrome P450 3A4 (AID 884). Also: nearly all actives have a fitted effect of over 50% in size. Also: potency is read from the fitted curve at half-maximal effect. As to conditions: recombinant CYP3A4, Luciferin-PPXE luminescence; series mostly up to 57.1 µM. An outline of the steps: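 20 nM human CYP3A4 with 25 uM Luciferin-PPXE (at KM) in 200 mM KPO4, preincubated 10 min with compound; NADPH regeneration started a 60 min RT reaction. Luciferin detected by luminescence, normalized to 57 uM ketoconazole as full inhibition.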

Experiment [10] in a line: Confirmation and Secondary Assay for Modulators of Hemoglobin Beta Chain Splicing at IVS2 654 locus (AID 910).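 Also: HeLa cells stably carrying EGFP split by mutant beta-globin IVS2-654 intron; % of control where 0% means no effect.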 As to conditions: HeLa EGFP-654 splicing reporter, GFP fluorescence, 48 h; series mostly up to 38.3 µM. The method in brief:
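HeLa cells stably expressing EGFP interrupted by β-globin IVS2-654 intron, seeded overnight in Opti-MEM/2% FCS, then treated 2 days at 37 °C. Restored splicing read as total peak GFP intensity per well by laser scanning cytometry (488 nm excitation, 500–520 nm emission); 500 nM antisense PNA as control.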

Experiment [11] in a line: Confirmation and Secondary Assay for Modulators of Hemoglobin Beta Chain Splicing at IVS2 705 locus (AID 930).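 Also: HeLa cells stably expressing the EGFP-705 splicing reporter; GFP fluorescence per well restored by corrected splicing of the IVS2-705 intron in EGFP; % of control where 0% means no effect.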 As to conditions: HeLa EGFP-705 splicing reporter, GFP fluorescence, 48 h; series mostly up to 38.3 µM. An outline of the steps: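 Stable HeLa line with EGFP disrupted by mutant beta-globin intron 2 (705). Overnight attachment, then 2 days of compound at 37C, 5% CO2. Signal: peak GFP intensity summed over objects 5-250 µm.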

Experiment [12] is described as follows: qHTS Assay for Lipid Storage Modulators (AID 1519; calls by dose curve). To be noted: Drosophila S3 cells, BODIPY lipid droplet/cell ratio, laser cytometry, cells loaded with oleic acid; for activity change, negative = inhibition: at 57.5 µM (top of the series). An outline of the steps:
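Cells seeded at 5,000 per well were treated with compounds over a concentration series and loaded with oleic acid (400 uM, as added). Lipid droplet fluorescence (488 nm excitation, 500-530 nm channel) was read by laser-scanning cytometry and normalized to 20 uM Triacsin C.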

Experiment [13] deals with Ubiquitin carboxyl-terminal hydrolase 1 (Homo sapiens) (UniProt O94782). Description: Inhibitors of USP1/UAF1: Pilot qHTS (AID 504865).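 Also: rhodamine fluorescence freed from ubiquitin-rhodamine substrate followed over time; top concentration of the series differs between compounds; % is scaled to controls: 0 for no effect and ±100 for the full control effect; nearly all actives have a fitted effect of over 35% in size.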 To be noted: purified USP1/UAF1, Ub-rhodamine cleavage fluorescence; series mostly up to 54.9 µM. The method in brief: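 Enzyme-free wells gave the negative control, while test wells held 1nM USP1/UAF1 preincubated with compound for 15 min at room temperature. Ub-Rho at 150nM final started the reaction, and fluorescence at 480/540 nm was recorded kinetically.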
Sequence of Ubiquitin carboxyl-terminal hydrolase 1 (Homo sapiens) (O94782 whole entry, looked up): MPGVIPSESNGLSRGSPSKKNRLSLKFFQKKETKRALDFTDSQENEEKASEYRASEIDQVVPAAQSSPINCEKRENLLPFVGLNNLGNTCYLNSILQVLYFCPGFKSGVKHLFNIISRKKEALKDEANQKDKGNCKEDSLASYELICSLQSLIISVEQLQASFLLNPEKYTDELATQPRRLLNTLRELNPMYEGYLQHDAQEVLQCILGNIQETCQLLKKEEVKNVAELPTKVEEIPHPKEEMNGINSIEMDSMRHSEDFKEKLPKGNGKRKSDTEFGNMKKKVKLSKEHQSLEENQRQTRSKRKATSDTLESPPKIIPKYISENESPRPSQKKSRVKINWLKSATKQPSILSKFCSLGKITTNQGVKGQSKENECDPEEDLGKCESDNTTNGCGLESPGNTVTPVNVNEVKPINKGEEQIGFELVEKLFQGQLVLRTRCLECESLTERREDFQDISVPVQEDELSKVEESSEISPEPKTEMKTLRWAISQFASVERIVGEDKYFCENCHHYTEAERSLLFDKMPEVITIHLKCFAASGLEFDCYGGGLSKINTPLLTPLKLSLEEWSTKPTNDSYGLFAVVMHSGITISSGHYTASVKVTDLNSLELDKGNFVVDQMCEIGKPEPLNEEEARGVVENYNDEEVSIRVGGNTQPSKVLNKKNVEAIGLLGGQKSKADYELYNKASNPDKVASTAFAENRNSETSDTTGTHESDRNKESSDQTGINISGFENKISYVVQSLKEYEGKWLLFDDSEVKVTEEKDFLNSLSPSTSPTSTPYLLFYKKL

Experiment [14] can be described thus: Primary qHTS for small molecule stabilizers of the endoplasmic reticulum resident proteome: Secreted ER Calcium Modulated Protein (SERCaMP) assay (AID 1508630). Also: % is scaled to controls: 0 for no effect and ±100 for the full control effect. To be noted: SH-SY5Y GLuc-SERCaMP (Gaussia luciferase released on ER calcium loss) secretion, thapsigargin, luminescence; series mostly up to 38.4 µM. The method in brief:
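GLuc-SERCaMP-expressing SH-SY5Y cells, pretreated 16 h with compound, are challenged with thapsigargin to empty ER calcium stores; after 4 h, coelenterazine is added directly to the medium and luminescence is imaged.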

The target in experiment [15] is Glucocorticoid receptor (Homo sapiens) (UniProt P04150). Description: GR-GFP Redistribution (AID 450;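 active = compounds whose dose series gives a full or clear partial fitted curve of increased nuclear translocation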; also: potency is read from the fitted curve at half-maximal effect). To be noted: U2OS GR-GFP nuclear translocation, laser cytometry, 2 h.
Experiment [16] addresses Cytochrome P450 2C9 (Homo sapiens) (UniProt P11712). As to the kind of experiment: qHTS Assay for Inhibitors and Substrates of Cytochrome P450 2C9 (AID 883). Also: nearly all actives have a fitted effect of over 60% in size. Also: potency is read from the fitted curve at half-maximal effect. To be noted: recombinant CYP2C9, luciferin-H luminescence, 60 min; series mostly up to 57.1 µM. An outline of the steps:
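Human CYP2C9 (10nM) with Luciferin-H at 100uM (its KM) in 25mM KPO4; compound preincubated 10 min at 37C, then NADPH regeneration for 60 min at 37C. Luciferin read by luminescence after detection reagent; normalized to 57uM sulphaphenazole as full inhibition.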

The target of experiment [17] is Cytochrome P450 3A4 (Homo sapiens) (UniProt P08684). As to the kind of experiment: qHTS Assay for Activators of Cytochrome P450 3A4 (AID 885). Also: nearly all actives have a fitted effect of over 65% in size. As to conditions: recombinant CYP3A4, Luciferin-PPXE luminescence, 60 min; series mostly up to 57.1 µM. The method in brief: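 20nM CYP3A4 + 25uM Luciferin-PPXE (=KM), 200mM KPO4; cpd 10 min RT; NADPH regen, 60 min RT; stop w/ detection buffer, 20 min; luminescence. Normalized to 57 uM ketoconazole.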
Sequence of Cytochrome P450 3A4 (Homo sapiens) (P08684 whole entry, looked up): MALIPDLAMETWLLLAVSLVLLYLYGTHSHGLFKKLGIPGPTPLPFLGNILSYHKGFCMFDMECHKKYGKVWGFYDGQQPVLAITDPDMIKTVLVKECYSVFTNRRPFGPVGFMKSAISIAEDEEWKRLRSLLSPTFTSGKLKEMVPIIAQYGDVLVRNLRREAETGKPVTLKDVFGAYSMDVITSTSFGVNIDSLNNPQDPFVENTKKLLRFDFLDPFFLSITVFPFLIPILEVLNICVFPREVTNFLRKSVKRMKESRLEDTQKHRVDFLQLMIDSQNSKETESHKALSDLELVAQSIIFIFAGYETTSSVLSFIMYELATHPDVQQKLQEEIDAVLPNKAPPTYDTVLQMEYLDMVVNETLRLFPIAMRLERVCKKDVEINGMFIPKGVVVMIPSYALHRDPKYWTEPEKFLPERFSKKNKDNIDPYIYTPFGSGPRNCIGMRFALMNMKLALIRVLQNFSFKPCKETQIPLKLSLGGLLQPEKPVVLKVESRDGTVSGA

Experiment [18] concerns the target Cytochrome P450 2C19 (Homo sapiens) (UniProt P33261). As to the kind of experiment: qHTS Assay for Inhibitors and Substrates of Cytochrome P450 2C19 (AID 899). Also: potency is read from the fitted curve at half-maximal effect; nearly all actives have a fitted effect of over 60% in size. As to conditions: recombinant CYP2C19, luciferin-H EGE luminescence; series mostly up to 57.1 µM. The method in brief:
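5 nM human CYP2C19 with 10uM Luciferin-H EGE (at KM) in 50mM KPO4, compound preincubated 10 min at 37C, then NADPH regeneration for 60 min at 37C. Luciferin read by luminescence after detection reagent; normalized to 57uM ketoconazole as full inhibition.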

[19] abbreviates: measured here: cell count channel max response.
[20] abbreviates: measured here: lipid channel max response.

Molecules are shown by their SMILES. Records with an inconclusive call do not appear. Active and inactive are the calls of the source. Unless noted, calls follow the shape of the dose curve; as a rule, active = well fitted curve in the direction sought with a large enough effect; inconclusive = small, poorly fitted or top-dose-only effect, or another doubt; inactive = no such curve, though single readings can be large; an effect the other way counts as inactive or inconclusive.

Sequence of Cytochrome P450 1A2 (Homo sapiens) (P05177 whole entry, looked up): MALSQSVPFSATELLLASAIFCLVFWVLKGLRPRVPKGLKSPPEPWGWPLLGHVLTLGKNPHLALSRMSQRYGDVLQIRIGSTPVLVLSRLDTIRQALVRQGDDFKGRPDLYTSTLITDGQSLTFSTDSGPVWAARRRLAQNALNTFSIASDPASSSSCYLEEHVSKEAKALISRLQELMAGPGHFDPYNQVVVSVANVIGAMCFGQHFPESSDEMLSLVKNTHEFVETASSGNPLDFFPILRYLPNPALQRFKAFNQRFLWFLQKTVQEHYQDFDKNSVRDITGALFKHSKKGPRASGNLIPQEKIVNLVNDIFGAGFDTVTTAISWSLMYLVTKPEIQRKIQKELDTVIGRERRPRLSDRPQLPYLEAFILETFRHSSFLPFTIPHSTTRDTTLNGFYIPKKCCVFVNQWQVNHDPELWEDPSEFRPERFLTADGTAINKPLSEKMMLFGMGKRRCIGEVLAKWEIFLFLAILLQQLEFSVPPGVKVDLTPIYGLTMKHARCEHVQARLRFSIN
Sequence of 3',5'-cyclic-AMP phosphodiesterase 4B (Homo sapiens) (Q07343 whole entry, looked up): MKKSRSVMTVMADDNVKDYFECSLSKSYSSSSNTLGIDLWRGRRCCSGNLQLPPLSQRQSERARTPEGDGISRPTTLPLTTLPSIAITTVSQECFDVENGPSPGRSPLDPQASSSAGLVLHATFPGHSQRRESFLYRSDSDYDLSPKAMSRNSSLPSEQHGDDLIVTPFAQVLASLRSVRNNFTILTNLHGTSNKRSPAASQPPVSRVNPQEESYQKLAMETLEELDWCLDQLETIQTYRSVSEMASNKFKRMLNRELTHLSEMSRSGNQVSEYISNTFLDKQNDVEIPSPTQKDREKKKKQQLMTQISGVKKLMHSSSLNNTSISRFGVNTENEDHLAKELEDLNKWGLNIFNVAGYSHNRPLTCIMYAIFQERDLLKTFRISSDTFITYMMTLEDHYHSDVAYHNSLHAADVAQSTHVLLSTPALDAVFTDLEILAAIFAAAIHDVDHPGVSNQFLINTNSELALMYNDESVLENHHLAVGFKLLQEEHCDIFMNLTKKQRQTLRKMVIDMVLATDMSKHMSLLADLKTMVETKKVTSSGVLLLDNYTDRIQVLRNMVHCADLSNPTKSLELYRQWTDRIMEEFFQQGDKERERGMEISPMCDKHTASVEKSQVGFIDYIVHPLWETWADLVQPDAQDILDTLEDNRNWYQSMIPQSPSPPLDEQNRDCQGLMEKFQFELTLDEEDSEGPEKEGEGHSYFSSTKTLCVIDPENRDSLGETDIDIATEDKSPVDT
Sequence of Cytochrome P450 2C9 (Homo sapiens) (P11712 whole entry, looked up): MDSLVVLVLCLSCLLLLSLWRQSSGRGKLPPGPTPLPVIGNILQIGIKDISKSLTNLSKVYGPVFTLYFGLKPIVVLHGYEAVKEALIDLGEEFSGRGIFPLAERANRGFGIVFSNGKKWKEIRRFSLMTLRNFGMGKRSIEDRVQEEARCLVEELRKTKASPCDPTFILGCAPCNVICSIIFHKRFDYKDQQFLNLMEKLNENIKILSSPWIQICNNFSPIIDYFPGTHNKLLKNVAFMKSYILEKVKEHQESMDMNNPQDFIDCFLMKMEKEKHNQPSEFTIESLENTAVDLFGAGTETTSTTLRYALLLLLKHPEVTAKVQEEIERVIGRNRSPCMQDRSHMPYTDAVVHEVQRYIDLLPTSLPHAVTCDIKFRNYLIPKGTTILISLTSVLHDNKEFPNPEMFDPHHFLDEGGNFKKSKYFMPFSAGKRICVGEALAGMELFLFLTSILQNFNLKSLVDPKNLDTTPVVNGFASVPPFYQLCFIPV
Sequence of Cytochrome P450 2C19 (Homo sapiens) (P33261 whole entry, looked up): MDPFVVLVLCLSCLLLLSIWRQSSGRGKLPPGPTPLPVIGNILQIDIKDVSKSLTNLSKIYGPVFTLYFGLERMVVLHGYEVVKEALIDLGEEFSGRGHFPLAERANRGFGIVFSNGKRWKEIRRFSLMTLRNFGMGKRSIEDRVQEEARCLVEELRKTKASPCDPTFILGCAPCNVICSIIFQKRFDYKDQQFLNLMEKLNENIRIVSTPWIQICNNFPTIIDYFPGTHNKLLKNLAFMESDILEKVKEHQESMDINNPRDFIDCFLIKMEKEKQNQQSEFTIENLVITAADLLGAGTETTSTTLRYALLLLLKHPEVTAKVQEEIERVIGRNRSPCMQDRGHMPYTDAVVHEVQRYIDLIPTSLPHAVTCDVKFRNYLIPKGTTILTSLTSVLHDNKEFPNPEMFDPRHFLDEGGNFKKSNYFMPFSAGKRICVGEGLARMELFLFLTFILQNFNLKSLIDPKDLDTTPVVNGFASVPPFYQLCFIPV

For the compound `COc1ccccc1-c1cncnc1-n1ccnc1`, the Potency is > 11.4 µM (inactive) in [1], 12.6 µM (active) in experiment [3] and > 46 µM (inactive) in experiment [6]. Also, the activity change, negative = inhibition in [2] was -7.86% (inactive); in experiment [4], 1.61% (inactive); in [12] it was 7.28% (inactive). The activity, negative = inhibition in experiment [5] was 10.2% (inactive). For the same compound, the compound was classed as inactive in experiment [7], in experiment [10] and in experiment [11]. The Potency entry in experiment [8], in experiment [9], in [13] and in experiment [14] was “inactive” in each case. The max response is 19.4% in experiment [12] (setting [19]) and 28.5% in [12] (setting [20]).

As for `COc1ccccc1CCn1c(=O)c(-c2cc(F)cc(F)c2)nc2cncnc21`, the Potency in experiment [1] is > 11.4 µM (inactive); in experiment [3], 1.58 µM (active); in experiment [15] it was > 9.22 µM (inactive); in experiment [6], > 46 µM (inactive); in experiment [16] it was 1.58 µM (active); in experiment [9] it was 0.398 µM (active). Also, in experiment [18], the Potency is 1.58 µM (active). The figures for the activity change, negative = inhibition in experiment [2], in experiment [4] and in experiment [12] were -3.28% (inactive), -7.47% (inactive) and 6.22% (inactive), respectively. Further, the activity, negative = inhibition in [5] was 13% (inactive). Also, the outcome in [7] was inactive. The Potency entry in [17] and in [14] was “inactive” each time. The max response is -2.09% in experiment [12] (setting [19]) and 2.22% in experiment [12] (setting [20]).

Turning to `c1ccc2c(-n3ccnc3)nc(-c3ccoc3)nc2c1`, the Potency was > 11.4 µM (inactive) in experiment [1]; 0.501 µM (active) in experiment [3]; > 46 µM (inactive) in experiment [15]; > 46 µM (inactive) in experiment [6]; 0.199 µM (active) in experiment [9]. For the same compound, the activity change, negative = inhibition in experiment [2] is -13.9% (inactive); in experiment [4], 3.28% (inactive); in experiment [12] it was 9.53% (inactive). Also, in experiment [5], the activity, negative = inhibition was 7.69% (inactive). The result in experiment [7], in experiment [10] and in experiment [11] was inactive. Further, the Potency entry in [17] and in experiment [14] was “inactive” each time. Further, the max response is 10.7% in experiment [12] (setting [19]) and 22.4% in experiment [12] (setting [20]).

Regarding `CN(C)c1ncc2ncc(=O)n(CCC#N)c2n1`, the Potency in [1] is > 11.4 µM (inactive); in experiment [3], 12.6 µM (active); in [15], > 9.22 µM (inactive); in experiment [6], > 46 µM (inactive). Further, the figures for the activity change, negative = inhibition in experiment [2], in experiment [4] and in experiment [12] were -12.7% (inactive), 3.55% (inactive) and 2.4% (inactive), respectively. Besides, in experiment [5], the activity, negative = inhibition was -2.2% (inactive). Moreover, the outcome in [7] was inactive. Also, the Potency entry in experiment [16] and in experiment [14] was “inactive” in each case. Moreover, the values for the max response in [12] (setting [19]) and in experiment [12] (setting [20]) were 25.3% and 29.8%, respectively.

Take `CN(C)c1ccc(-c2ccc3ncnc(N4CCNCC4)c3c2)cc1`: the Potency in [1] is > 11.4 µM (inactive); in experiment [3], 2.51 µM (active); in experiment [15] it was > 46 µM (inactive); in experiment [6] it was > 46 µM (inactive). For the same compound, the activity change, negative = inhibition in experiment [2] was 5.26% (inactive); in experiment [4], -13.1% (inactive); in [12] it was 7.34% (inactive). In addition, in [5], the activity, negative = inhibition is 5.8% (inactive). Also, the call in experiment [7], in experiment [10] and in experiment [11] was inactive. The Potency entry in [8], in experiment [17] and in experiment [14] was “inactive” throughout. The max response in [12] (setting [19]) was -3.08%; in experiment [12] (setting [20]), 4.85%.
